Assays:
Format in all cases: functional
[1] = target: Solute carrier family 2, facilitated glucose transporter member 1 (Homo sapiens) (UniProt P11166); assay: ST_JUDE_LEISH: Cytotoxicity at 2uM final concentration against transgenic Leishmania Mexicana promastigotes LmGLUT1 that are glucose transport deficient and complemented with the human glucose transporter GLUT1. Activity is measured by DNA content using SYBR green in vitro
[2] = target: Hexose transporter 1 (Plasmodium falciparum) (UniProt O97467); assay: ST_JUDE_LEISH: Cytotoxicity at 2uM final concentration against transgenic Leishmania Mexicana promastigotes LmPfHT that are glucose transport deficient and complemented with the Plasmodium falciparum hexose transporter. Activity is measured by DNA content using SYBR green in vitro
[3] = target: Glucose transporter (Leishmania mexicana) (UniProt O61059); assay: ST_JUDE_LEISH: Cytotoxicity at 2uM final concentration against transgenic Leishmania Mexicana promastigotes LmGT2 that are glucose transport deficient and complemented with the L. Mexicana glucose transporter 2. Activity is measured by DNA content using SYBR green in vitro

Solute carrier family 2, facilitated glucose transporter member 1 (Homo sapiens), sequence (P11166 whole entry): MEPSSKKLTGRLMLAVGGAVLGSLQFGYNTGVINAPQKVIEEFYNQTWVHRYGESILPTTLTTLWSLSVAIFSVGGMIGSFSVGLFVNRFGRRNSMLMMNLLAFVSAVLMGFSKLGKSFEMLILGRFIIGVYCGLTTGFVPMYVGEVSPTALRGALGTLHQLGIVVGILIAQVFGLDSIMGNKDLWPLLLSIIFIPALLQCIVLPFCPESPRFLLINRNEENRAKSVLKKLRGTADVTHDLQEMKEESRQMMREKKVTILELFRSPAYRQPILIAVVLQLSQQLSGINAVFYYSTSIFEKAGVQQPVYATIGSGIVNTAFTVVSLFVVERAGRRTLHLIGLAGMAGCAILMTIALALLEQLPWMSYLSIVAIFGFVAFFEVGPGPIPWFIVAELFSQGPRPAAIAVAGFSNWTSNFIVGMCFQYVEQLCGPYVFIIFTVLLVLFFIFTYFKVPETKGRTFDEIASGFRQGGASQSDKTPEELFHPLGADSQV

| Compound | inhibition [1] [%] | inhibition [2] [%] | inhibition [3] [%] |
| --- | --- | --- | --- |
| Cc1cc(C(=O)CN2C(=O)NC3(CCOc4ccccc43)C2=O)c(C)n1Cc1ccco1 (stereo unspecified) | 5.85 | 4.77 | 3.86 |
| CCN1CCN(c2cc(C)c3cc(NC(=O)C=Cc4cccc(OC)c4OC)ccc3n2)CC1 | 5.91 | 11.3 | 1.27 |
| O=C(Nc1cccc(CN2CCN(Cc3cccc(O)c3)CC2)c1)c1ccc(Cl)c(Cl)c1 | -1.71 | -0.84 | -1.62 |
| Cc1ccc(NC(=O)N2CCCN(CCCCCNC(=O)/C=C/c3ccc(Cl)c(Cl)c3)CC2)cc1C | -0.69 | -1.17 | – |
| O=C(/C=C/c1ccc(Cl)c(Cl)c1)NCC(CCCN1CCC(c2c[nH]c3ccccc23)CC1)c1ccccc1 (stereo unspecified) | 3.06 | -1.36 | 2.05 |
| CN1CCC(C(=O)N(Cc2ccc(-c3ccc(CNCCc4ccccc4)cn3)cc2)Cc2cccc(F)c2)CC1 | 3.52 | 0.98 | 4.08 |
| c1cc(-c2ccc(CNCCCn3ccnc3)cc2)cc(-c2nc3ccccc3[nH]2)c1 | 2.87 | 2.53 | 0.93 |
| Cc1cccc2nc(-c3ccc(-c4ccc(CNCCCN5CCCC5=O)cc4)cc3)[nH]c12 | 7.88 | 5.8 | 4.42 |
| Cc1cc(NC2CCCC2)nc(Nc2ccccc2C)n1 | 12.6 | 7.5 | 4.09 |
| COc1cc(Cc2cnc(N)nc2N)cc(OCCCCc2ccc([N+](=O)[O-])cc2)c1OC | -1.12 | -1.89 | 1.51 |
| CC(C)(C)c1ccc(-c2nc3c(ccc4nc(N)nc(N)c43)[nH]2)cc1 | -1 | -1.54 | -2.76 |
| O=C(NCC(=O)N1CCC[C@H]1C(=O)O)[C@@H](Cc1ccccc1)NC(=O)[C@@H]1CCCN1C(=O)CCCc1ccc(O)cc1 | -2.68 | – | – |
| CCc1c(CCNCCCCCCNC(C)Cc2ccc3c(c2CC)OCO3)ccc(OC)c1OC (stereo unspecified) | 4.49 | 3.47 | 1.99 |
| OC(CNCc1ccccc1OCc1ccccc1)c1cc(Br)cs1 (stereo unspecified) | 3.96 | 3.38 | 3.82 |
| c1cncc(CN2CCCN(c3ccc4c(c3)CCN(Cc3ccc(-c5ncc[nH]5)cc3)CC4)CC2)c1 | 1.93 | 2.7 | 2.25 |
| COc1ccc2nc(C)cc(Nc3ccc(Oc4ccc(Br)c5ccccc45)c(Cl)c3)c2c1 | 9.47 | 8.7 | 3.21 |
| CC(C)Cn1cc(C2CCN(CCN3CCC(CNC(=O)c4ccc(-c5ccc(C(F)(F)F)cc5)cc4)CC3)CC2)c2ccccc21 | 2.78 | 3.07 | 2.25 |
| O=[N+]([O-])c1ccc(-n2nc(-c3cccnc3)n(Cc3ccco3)c2=S)c(Cl)c1 | 1.31 | -1.09 | – |
| Cc1cccc(Nc2nccc(NCC(O)c3ccc(C(F)(F)F)cc3)n2)c1 (stereo unspecified) | 10.6 | 11.4 | 2.83 |
| Cc1ccc2c(OCCN3CCC(Cc4cc5c(cc4F)OCC(=O)N5)CC3)cc(F)cc2n1 | 5.35 | 4.63 | 3.85 |
| CC(Oc1c(C2CCN(CCCCNC(=O)c3ccc(-c4ccc(Cl)cc4)cc3)CC2)ccc2c1CCCC2)C(N)=O (stereo unspecified) | -0.63 | -0.36 | -0.27 |
| CCCC(C)NC(=O)/C=C/c1ccccc1-c1cccc(OC)c1 (stereo unspecified) | -0.91 | -0.01 | – |
| CC(C)(C)c1ccc(CN2CCC(NC(=O)c3cc(-c4cccc(C(F)(F)F)c4)cs3)C2)cc1 (stereo unspecified) | 0.92 | 0.62 | 1.98 |
| COc1ccc(CN(C)CC(O)COc2ccc(NC(=O)c3cccc4c(=O)c5cccc(OC)c5[nH]c34)cc2)cc1OC (stereo unspecified) | 7.62 | 3.04 | 3.9 |

| Compound | inhibition [1] [%] | inhibition [2] [%] | inhibition [3] [%] |
| --- | --- | --- | --- |
| O=C(/C=C/c1ccc(Cl)c(Cl)c1)NCCCCCN1CCC(NC(=O)Nc2cccc(C(F)(F)F)c2)CC1 | -1.91 | -0.93 | – |
| O=C(Nc1cccc(CN2CCCN(Cc3cccc(O)c3)CC2)c1)c1cc2ccccc2s1 | -0.14 | -0.1 | – |
| CCn1ccc2c(N3CCCC3=O)cc(C(=O)N[C@@H](Cc3ccccc3)[C@H](O)CNCc3cccc(OC)c3)cc21 | 1.06 | 1.98 | 0.14 |
| COc1cc(NC(=O)Nc2cccc3ccccc23)c(OC)cc1Cl | 5.02 | 5.78 | 3.81 |
| O=C(Nc1cc(C(F)(F)F)cc(C(F)(F)F)c1)c1cccc([N+](=O)[O-])c1 | 3.73 | 4.66 | 2.84 |
| COc1ccc(CNC2Cc3ccccc3C2)cc1-c1ccc(S(=O)(=O)NCCN2CCCC2)cc1 | 3.15 | 1.44 | -2.73 |
| c1ccc2c(C3CCN(CCCCOc4ccc5c(c4)CCN(C4CCC4)CC5)CC3)c[nH]c2c1 | -2.06 | 3.7 | 4.47 |
| Cc1cc(C2CCN(CCCCNC(=O)c3ccc(NC(=O)c4ccc(Cl)cc4)cc3)CC2)c(C)cc1OCc1cccnc1 | 0.04 | -0.98 | -0.82 |
| CCOC(=O)c1cnc2c(OC)cc(OC)c(Cl)c2c1Nc1cccc(C)c1 | 9.4 | 8.66 | 4.43 |
| Cc1ccc(-c2ccn(Cc3cccc(OCc4ccccc4)c3)n2)cn1.Cc1ccc(-c2ccnn2Cc2cccc(OCc3ccccc3)c2)cn1 | 2.15 | 1.4 | -0.57 |
| O=C1NC(=S)N/C1=C/C=C/c1ccc([N+](=O)[O-])o1 | 27.9 | 30.9 | 5.12 |
| CN(C)CCOc1cc(NC(=O)Nc2cccc3c(-c4ccncc4)cccc23)ccc1I | 4.55 | 3.67 | 4.12 |
| NC(=O)C1CCN(Cc2ccc(-c3ccc(-c4nc5cc(C(F)(F)F)ccc5[nH]4)cc3)cc2)CC1 | 4.65 | 2.32 | 3.93 |
| COc1cc(C)nc2ccc(NC(=O)Nc3ccc([N+](=O)[O-])cc3C)cc12 | 3.91 | 2.99 | 3.97 |
| Cn1nc(-c2ccc(NC(=O)Nc3cc(C(F)(F)F)ccc3F)c(F)c2)c2cnc(NCCCn3ccnc3)nc21 | -0.19 | -1.5 | 0.5 |
| COc1ccc2[nH]c3ccccc3c(=O)c2c1 | -0.87 | 0.99 | 6.72 |
| O=C(CCC1CCCC1)N(Cc1ccc(-c2ccc(CNCCc3ccccc3)cc2)cc1)C1CCCNC1 (stereo unspecified) | -0.19 | 1.6 | 0.14 |
| CN1CCN(CCNc2c3ccccc3nc3ccc4ccccc4c23)CC1 | 18.8 | 17 | 12.5 |
| COc1ccc(S(=O)(=O)NCC2CCCN(CCCCCNC(=O)/C=C/c3ccc(Cl)c(Cl)c3)C2)cc1 (stereo unspecified) | 0.97 | 0.66 | 3.47 |
| CCCc1ccc(S(=O)(=O)NC2CCN(C(=O)Nc3ccc(I)cc3)CC2)cc1 | 5.43 | 5.51 | 5.03 |
| COc1cccc(-c2cc(C(=O)Nc3ccc4[nH]c(-c5ccccc5)nc4c3)[nH]n2)c1 | 4.77 | 3.14 | 1.09 |
| CCCC1N=C(N)N=C(N)N1c1cccc([N+](=O)[O-])c1 (stereo unspecified) | 1.33 | -0.09 | 0.75 |
| COc1ccc(C2CC(=O)C3=C(C2)NC(C)=C(C(=O)OC2CCCC2)C3c2ccc(O)cc2)cc1OC (stereo unspecified) | -0.48 | 0.53 | 0.39 |
| O=C(Nc1ccc(OCc2ccccc2)cc1)c1nc2ccccc2nc1Cl | 1.33 | 1.29 | 1.34 |

| Compound | inhibition [1] [%] | inhibition [2] [%] | inhibition [3] [%] |
| --- | --- | --- | --- |
| Cn1cc(-c2ccccc2C(=O)O)c(=O)c2cc(Cl)ccc21 | 2.25 | 1.87 | 2.49 |
| FC(F)(F)Oc1ccc(Nc2cc(-c3ccncc3)nc(-c3cccnc3)n2)cc1 | 2.18 | 3.54 | 0.59 |
| O=C1NC(C(=O)Nc2ccccc2)C(c2ccccc2)S1 (stereo unspecified) | -0.88 | -1.96 | -0.52 |
| Clc1ccc2c(NCCc3ccccc3)ccnc2c1 | 4.51 | 4.33 | 2.56 |
| Cc1c(S(=O)(=O)Nc2ccc3ccn(CCN(C)C)c3c2)sc2ccc(Cl)cc12 | -0.44 | -0.46 | 1.18 |
| CN1CCN(CC(=O)Nc2ccc(-c3ccc(-c4nc5cc(C(F)(F)F)ccc5[nH]4)s3)cc2)CC1 | -0.05 | 1.22 | 1.13 |
| COc1ccc(CNCc2ccc(-c3cccc(-c4nc5cccc(C)c5[nH]4)c3)cc2)cc1 | 2.87 | 1.37 | 0.41 |
| O=C(NC1CCC(N2CCC(O)(c3ccc(F)cc3)CC2)CC1)c1cc2ccccc2[nH]1 (stereo unspecified) | 1.2 | 2.62 | -0.31 |
| Oc1cccc(CNCCCN(Cc2ccccc2)c2ccccc2)c1 | 1.74 | -0.63 | 0.16 |
| COCCNCc1ncsc1-c1ccc2c(Nc3cc(O)c(Cl)cc3F)ccnc2c1 | 3.19 | 3.29 | 1.41 |
| CCC(C)NS(=O)(=O)c1ccc2nc(Nc3ccc(C)c(Cl)c3)n(C(C)C(C)C)c2c1 (stereo unspecified) | 2.38 | 2.08 | 1.6 |
| Fc1c(CNCC2CCN(CC3CCCCC3)CC2)cccc1C(F)(F)F | 4.53 | 3.93 | 5 |
| CCNc1cc(C(=O)N[C@@H](Cc2ccccc2)[C@H](O)CNC2CCC(C(C)(C)C)CC2)cc(N2CCCC2=O)c1 (stereo partly specified) | 0.78 | 1.1 | -2.55 |
| COc1ccc(-c2cnc3ccc(NCc4ccc(S(N)(=O)=O)cc4)nn23)cc1 | 3.11 | 3.14 | 12.6 |
| Nc1nccc2ccc(-c3ccc(Oc4ccccc4)cc3)cc12 | 14.9 | 15.8 | 12.2 |
| Clc1ccc(CNc2ccnc(NCCc3coc4ccccc34)n2)c(Cl)c1 | 5.99 | 6.11 | 0.66 |
| CC(C)N1CCN(c2ccc(OCCCN3CCN(c4cccc(Cl)c4Cl)CC3)c(C(F)(F)F)c2)CC1 | 2.24 | 1.13 | -0.82 |
| CCC(=O)N(c1ccccc1)C1CCN(CCCC(NC(=O)c2cc(C(F)(F)F)cc(C(F)(F)F)c2)c2ccc(Cl)c(Cl)c2)CC1 (stereo unspecified) | 8.75 | 5.36 | 6.09 |
| COc1ccc(NC(=O)c2c(NC(=O)c3cccs3)sc3c2CCCC3)cc1 | 0.31 | 2.45 | 5.21 |
| O=C(NCCc1cccc(F)c1)c1ccc(N2CCN(c3ccncc3)CC2)cn1 | 8.21 | 4.37 | 6.9 |
| COc1c(C2CCN(CCCCNC(=O)c3ccc(-c4ccc(C#N)cc4)nc3)CC2)ccc2c1CCCC2 | 1.52 | 2.03 | 0.52 |
| Cc1cnc2ccc(NS(=O)(=O)c3ccc4c(Cl)cccc4c3)cc2c1N1CCNCC1 | 1.16 | 1.37 | 1.37 |
| COC(=O)C(C)NCC(=O)c1ccccc1 (stereo unspecified) | 6.16 | 6.12 | 6.79 |

— ChEMBL document CHEMBL3433997, “St. Jude Leishmania screening dataset” (2016)
